Laboratory results published in PubChem BioAssay (NCI).
This is part of a sample that, as a whole, favours compounds with a hit. Of some 79,000 tested, about 15% had one in any assay. Unmarked numbers belong to inactive results. Active and inactive are the calls of the source. Cut-off read from the data, not from the text of the source: active = growth inhibition above about 70%; inactive = the rest.

Columns and labels:
[1] = NCI Yeast Anticancer Drug Screen. Data for the rad50 strain (AID 155);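 note: 0% = growth of vehicle-only cultures of the same strain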; settings: S. cerevisiae rad50 strain growth inhibition, active compounds read high; at 50.0 µM unless noted
Summary of the method: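 Growth of the mutant yeast was measured after compound exposure and referenced to vehicle-treated cultures.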

[2] = NCI Yeast Anticancer Drug Screen. Data for the mec2-1 strain (AID 157); settings: S. cerevisiae mec2-1 strain, active compounds read high; at 50.0 µM unless noted
Summary of the method: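 Test agents were screened against the mec2-1 yeast strain, with defined DNA repair or cell cycle alteration. Growth was scored as inhibition against vehicle-only controls.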

[3] = NCI Yeast Anticancer Drug Screen. Data for the sgs1 mgt1 strain (AID 161);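 note: 0% = growth of cultures given vehicle only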; settings: S. cerevisiae sgs1 mgt1 strain, active compounds read high; at 50.0 µM unless noted
Summary of the method: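 Inhibition of yeast growth, normalised to vehicle-treated controls, is reported for a strain bearing genetic alterations in DNA damage repair.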

[4] = NCI Yeast Anticancer Drug Screen. Data for the cln2 rad14 strain (AID 165);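 note: 0% = growth equal to vehicle treated cultures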; settings: S. cerevisiae cln2 rad14 strain, active compounds read high; at 50.0 µM unless noted
Summary of the method: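 Growth of compound-exposed yeast (cln2 rad14 genotype) measured and expressed as inhibition relative to vehicle.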

[5] = NCI Yeast Anticancer Drug Screen. Data for the bub3 strain (AID 167); settings: S. cerevisiae bub3 mutant strain, active compounds read high; at 50.0 µM unless noted
Summary of the method: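 Whole-cell yeast assay. The mutant strain was incubated with compounds, and growth inhibition was determined by comparison with vehicle-treated cells.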

[6] = NCI Yeast Anticancer Drug Screen. Data for the mlh1 rad18 strain (AID 175); settings: S. cerevisiae mlh1 rad18 strain growth inhibition, active compounds read high; at 50.0 µM unless noted
Summary of the method: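 In this whole-cell yeast screen, a strain with altered DNA damage repair is challenged with compound, and its growth is measured against matched vehicle-treated controls.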

Row | SMILES | growth inhibition [1] | growth inhibition [2] | growth inhibition [3] | growth inhibition [4] | growth inhibition [5] | growth inhibition [6]
1 | O=c1[nH]c2ccc(O)cc2o1 | 33.2% | 17.8% | 27.6% | -10.1% | 12.9% | 22.2%
2 | O=C(O)CCC(CC(=O)O)C(=O)O (stereo not given) | 19.1% | 4.95% | 16% | 13.7% | 23.9% | 15.4%
3 | COc1ccccc1N=C(N)N/N=C/c1c[nH]c2ccccc12 | 0.25% | -8.85% | -9.6% | 17% | 1.45% | 15.2%
4 | Cc1nc2c(cnn2C)c(=O)n1C(C)C | 3.3% | -0.3% | 3.8% | -6.5% | -11.3% | 3.4%
5 | O=C(O)/C(I)=C(\I)c1ccccc1 | -0.55% | -6.7% | 4.7% | -9.3% | 2.45% | 8.5%
6 | N#CCCC(CC#N)N1CCN(CCO)CC1 (stereo not given) | -35.1% | -43.9% | -18.7% | -21.2% | -0.95% | -39.4%
7 | C/C(=N\O)C(=O)c1ccc(C)cc1 | -0.05% | -12.7% | 2.2% | -30.6% | -22.7% | -8.7%
8 | O=C1NC(N2CCOCC2)=N/C1=C\c1cccs1 | -8.45% | 5.05% | 13.2% | 32.3% | 1.05% | -34%
9 | COc1cccc(-c2cc(=O)c3cc(C)cnc3[nH]2)c1 | -17.2% | 3.85% | 4.05% | -2.4% | 18.8% | -13.2%
10 | COC1OC(CI)C(O)C(O)C1O (stereo not given) | -6.05% | 2.4% | -4.45% | -24.2% | 37.8% | -16.7%
11 | O=C(O)CN(CCO)CCN(CC(=O)O)CC(=O)O.[Fe+2] | 6% | -32% | -18.5% | 18.6% | -14.5% | 2.25%
12 | O=C(O)c1c[nH]c2cc(OCc3ccc4ccccc4c3)ccc2c1=O | 20.2% | 2.55% | -11.3% | -2.05% | -3.05% | 6.55%
13 | COc1ccc(-c2nc(N)c3ncn(C4OC(CO)C(O)C4O)c3n2)cc1 (stereo not given) | -13.2% | -23.9% | -7.15% | -12.2% | -27.1% | 15.4%
14 | Cc1cccc2ccc(-c3cc4ccccc4s3)nc12 | -5.95% | -15.1% | -3.1% | -87.6% | -10.2% | -21.1%
15 | CC(=O)c1cccc(NC(=O)Oc2cc(=O)oc3ccccc23)c1 | 5.75% | 19.3% | 12.4% | -4.6% | 38.2% | 29.5%
16 | CCCCCCCCC(=O)NCO | -17.8% | -10.9% | -21.4% | -3.4% | -25.6% | -24.1%
17 | COc1cc2ccc(Cc3nccc4cc(OC)c(OC)cc34)cc2cc1OC | 98.4% (active) | 98.5% (active) | 99% (active) | 91% (active) | 97% (active) | 98.2% (active)
18 | COc1ccc2[nH]c3ccccc3c(=O)c2c1 | 12.6% | -3.2% | 8.8% | -66.4% | 3% | -6.65%
19 | CC(=O)Nc1cccc(Br)c1 | -18.1% | -23.6% | -18.1% | -12.8% | -25.5% | -19.1%
20 | CC(=O)OCC1OC(n2c3c(c(-c4cccc5ccccc45)c(C#N)c2=S)CCCC3)C(OC(C)=O)C(OC(C)=O)C1OC(C)=O (stereo not given) | -1.25% | -5.3% | 14% | 6.15% | -5.8% | 12.7%
21 | CCCOC(=O)N(C)c1ccccc1 | 17.8% | -10.3% | 2.95% | -32.3% | -22.6% | -2.1%
22 | O=C(O)C(=O)c1c(O)[nH]c2ccccc12 | 1.35% | -10.1% | 11.5% | -14.8% | -8% | 17.6%

Row | SMILES | growth inhibition [1] | growth inhibition [2] | growth inhibition [3] | growth inhibition [4] | growth inhibition [5] | growth inhibition [6]
23 | Cc1cc(C)nc(NS(=O)(=O)c2ccc(NC(=O)c3ccc(Cl)c4c(Nc5ccc(S(=O)(=O)N=C(N)N)cc5)c5ccccc5nc34)cc2)n1 | 28% | 27% | 20.1% | 29.7% | 23.2% | 31.4%
24 | CC(O)CNC1=CC(=O)C(=O)c2ccccc21 (stereo not given) | -13.3% | -26.1% | 4.8% | 4.3% | 20.4% | -20.6%
25 | CC1(C)SCc2nc3ccccc3n21 | -9.75% | -34.9% | 12.2% | 21.9% | – | 6.3%
26 | O=C(CCS(=O)(=O)CCC(=O)c1ccc2ccccc2c1)c1ccc2ccccc2c1 | -66.8% | -13.2% | -2.4% | -35.3% | – | -52.5%
27 | O=C(O)CCC(=O)CCC(=O)O | 13.7% | -8.85% | 3.6% | 2% | – | 7.2%
28 | N#Cc1c(N2CCCC2)nsc1Nc1ccc(F)cc1 | 2.6% | 2.85% | 0.8% | -16% | – | -9%
29 | CC(C)c1ccccc1O | 34.9% | 30.7% | 9.95% | 8.8% | – | 22.4%
30 | O=C1/C(=C\c2ccccc2)Sc2cc[nH]c21 | 13.5% | 1.3% | 4.5% | -1.95% | – | 17.2%
31 | CC(=O)OCC(OC(C)=O)C(OC(C)=O)C(OC(C)=O)C(OC(C)=O)C(=O)NC1CCc2ccccc2C1 (stereo not given) | 24.8% | 2.6% | 13.6% | 30.4% | – | 21.9%
32 | CCCCCN=C(N)C(N)=NCCCCC | 47.8% | 8% | 24.7% | -31.1% | – | 24.9%
33 | O=c1nc(NCc2ccco2)ccn1C1OC(CO)C(O)C1O (stereo not given) | 12.3% | 9.45% | 12.6% | 13.9% | – | 14.6%
34 | CC1(C)OC1CS(=O)c1ccccc1 (stereo not given) | -6.1% | -5.4% | -14.5% | -17.4% | – | -42.8%
35 | CCCCCCC(=O)OCC(=O)c1ccc(Br)cc1 | 2.85% | 28.2% | 15.2% | -115% | – | 15%
36 | CCOC(=O)COc1cc2c(cc1C(CC)c1ccc(OC)cc1)OCO2 (stereo not given) | -14.9% | -17.6% | -12.1% | -20.1% | – | -9.5%
37 | C1=NC(c2ccccc2)=CN(C2CCCCCCCCCCC2)C1(c1ccccc1)C1CCCCCCCCCCC1 (stereo not given) | -18.2% | -8.55% | -12% | -19.4% | – | 13.2%
38 | O=C(c1ccc([N+](=O)[O-])cc1)N(Cc1ccccc1)Cc1ccccc1 (tested in a mixture with another compound) | -7% | 15.7% | -12.7% | -10.9% | – | 9.5%
39 | CSc1nc(N)c2cnn(Cc3ccccc3)c2n1 | 28.4% | 12.5% | 34% | 8.95% | – | 31.4%
40 | COc1ccc(C(=O)/C=C/N)c(OC)c1 | 17.3% | -25.4% | 5.45% | 20% | – | 10.9%
41 | CN(/C(=N/C(=S)NCc1ccccc1)SCc1ccccc1)c1ccccc1 | 38% | 29.6% | 35.6% | 9.45% | – | 58%
42 | Nc1ccc(NC(=O)Nc2ccccc2)cc1 | 5.65% | -19.2% | -0.7% | -32.4% | -22.3% | -15.1%
43 | CCCCCCc1cc2cc(-c3csc(CC#N)n3)c(=O)oc2cc1O | 13.1% | 14.1% | -29.2% | -6.6% | – | -32%
